System: TAOK3
Settings: concentration: 1 μM,replicates: in singlicate; n = 1
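Also: KINOMEscan kinase panel screen.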

First: CN1CCN(CCCNc2nccc(-c3c(-c4ccc(F)cc4)nn4cc(C(N)=O)ccc34)n2)CC1 [GW622475]
Second: CCOC(=O)N1CCC(n2cnc(-c3ccc(F)cc3)c2-c2ccnc(N)n2)CC1 [SB-219952]
The “%Inh” value of the first is higher: 10% for the first, 0% for the second.

`C[C@@H]1CNc2c(sc3ccc4nc(-c5ccc(O)cc5)ccc4c23)C(=O)N1` and `C[C@@H]1CNc2c(sc3ccc4nc(-c5ccncc5)ccc4c23)C(=O)N1` are the same in “%Inh” value: 0% for the first, 0% for the second.

Compared with `CCn1c(-c2nonc2N)nc2cncc(Br)c21` [SB-738004], `CCn1c(-c2nonc2N)nc2cncc(CNC3CCNCC3)c21.Cl` [SB-747651] is lower in “%Inh” value: 1% for the first, 0% for the second.

`C[C@@H]1CCN(C(=O)N2CCCC2)C[C@@H]1N(C)c1ncnc2[nH]ccc12` and `COc1cc2ncn(-c3cc(OCC4CCCCC4)c(C(N)=O)s3)c2cc1OC` [GSK204559] are the same in “%Inh” value: 0% for the first, 0% for the second.

`CS(=O)c1ccc(-c2coc3ccc(-c4n[nH]c(=O)o4)cc23)cc1` (centres unmarked) and `Cc1nnc(-c2ccc3occ(-c4ccc(S(C)=O)cc4)c3n2)o1` (centres unmarked) are the same in “%Inh” value: 0% for the first, 0% for the second.

Compared with `C[C@@H](Oc1cc(-n2cnc3cc(-c4cnn(C)c4)ccc32)sc1C(N)=O)c1ccccc1Cl` [GSK580432], `Cn1cc(-c2cccc3c(N)c(C(N)=O)nnc23)cn1` is higher in “%Inh” value: 0% for the first, 12% for the second.

`CN1CCN(CCNc2nc3cc(Oc4ccc(NC(=O)Nc5cc(C(F)(F)F)ccc5F)cc4)ccc3[nH]2)CC1.Cl.Cl` [GW768504] and `COC(=O)Nc1nc2cc(Oc3ccc(NC(=O)Nc4cc(C(F)(F)F)ccc4Cl)cc3)ccc2[nH]1.Cl` [GW697465] are the same in “%Inh” value: 0% for the first, 0% for the second.

Going from `CCNCC(Cc1ccccc1)NC(=O)c1cc(Br)c(-c2ccnc3[nH]ccc23)s1.Cl.Cl` (centres unmarked) [GSK1383280] to `CNC(=O)c1ccccc1Nc1nc(Nc2cccc(CS(C)(=O)=O)c2)ncc1C.O=CO` [GSK1520489], the “%Inh” value rises from 15% to 52%.

Going from `CCCC(=O)Nc1n[nH]c2ncccc12` [SB-601436] to `CCN1CCN(CCCC(=O)Nc2n[nH]c3nc(-c4ccc(O)cc4)c(Br)cc23)CC1` [SB-731579], the “%Inh” value rises from 0% to 66%.

First: COc1cccc(C2=C(Nc3cccc(Cl)c3)C(=O)NC2=O)c1 [SB-341556]
Second: COc1cc2nccc(Nc3ccc(Oc4ccccc4)cc3)c2cc1OC.Cl [GI261656]
The “%Inh” value of the first is higher: 23% for the first, 0% for the second.

Going from `CC(=O)c1c(-c2ccncc2)[nH]c(-c2ccncc2)c1C` [GW493036] to `Cc1cccc2c(-c3ccncc3)c(-c3ccc(F)cc3)nn12.Cl` [GW461487], the “%Inh” value rises from 0% to 5%.

Going from `O=c1[nH]cc(-c2ccc(O)cc2)c2sc(-c3ccncc3)cc12` [GSK1033723] to `Cc1cccc(-c2nc(Nc3ccncc3)c3sccc3n2)n1` [GW869641], the “%Inh” value rises from 0% to 38%.

First: Nc1nccc(-c2ccc3c(N)n[nH]c3c2)n1 [GSK1034945]
Second: NC(=O)Nc1sc(-c2ccc(F)cc2)cc1C(N)=O [GW789449]
The “%Inh” value of the first is lower: 0% for the first, 3% for the second.

`COC(=O)c1cccc(NC(=O)NC2CCN(c3ccnc(NCc4ccc(F)cc4)n3)CC2)c1` [GSK1379860] and `COC(=O)c1cccc(NC(=O)NC2CCN(c3ccnc(Nc4cc(OC)c(OC)c(OC)c4)n3)C2)c1` (centres unmarked) [GSK1379767] are the same in “%Inh” value: 0% for the first, 0% for the second.

`Cn1ccc2ncnc(Oc3ccc(NC(=O)Nc4cccc(C(F)(F)F)c4)c(Cl)c3)c21` and `Cn1ccc2ncnc(Oc3ccc(NC(=O)Nc4cnn(C(C)(C)C)c4)c(Cl)c3)c21` are the same in “%Inh” value: 0% for the first, 0% for the second.

`OCCn1cc(-c2cnc3nnn(Cc4ccc5ncccc5c4)c3n2)cn1` and `c1ccc(Oc2ccc(Nc3ccnc4ccc(-c5ccccn5)cc34)cc2)cc1` [GW407034] are the same in “%Inh” value: 0% for the first, 0% for the second.

`O=C(Nc1cccc(C(F)(F)F)c1)c1cccc(Oc2ccc3nccn3n2)c1` and `Cc1ccc(C(=O)Nc2ccc(Oc3ccc4nc(NC(=O)C5CC5)cn4c3)c(F)c2)c(=O)n1-c1ccccc1` are the same in “%Inh” value: 0% for the first, 0% for the second.

Going from `Cc1ccc(Nc2ccnc(Nc3ccc4c(c3)CS(=O)(=O)C4)n2)cc1O.Cl` [GW579362] to `CC(C(=O)NC1CCN(c2ccnc(Nc3ccc(F)cc3)n2)C1)c1ccc(Cl)cc1` (centres unmarked) [GSK1379713], the “%Inh” value falls from 47% to 0%.

With `Cn1ccc2ncnc(Oc3ccc(NC(=O)Nc4cc(C(C)(C)C)on4)c(Cl)c3)c21` the “%Inh” value was 0%.

System: TBK1
Settings: concentration: 1 μM,replicates: in singlicate; n = 1

Going from `CN1CCN(CCCNc2nccc(-c3c(-c4ccc(F)cc4)nn4cc(C(N)=O)ccc34)n2)CC1` [GW622475] to `CCOC(=O)N1CCC(n2cnc(-c3ccc(F)cc3)c2-c2ccnc(N)n2)CC1` [SB-219952], the “%Inh” value rises from 0% to 16%.

Going from `C[C@@H]1CNc2c(sc3ccc4nc(-c5ccc(O)cc5)ccc4c23)C(=O)N1` to `C[C@@H]1CNc2c(sc3ccc4nc(-c5ccncc5)ccc4c23)C(=O)N1`, the “%Inh” value rises from 8% to 9%.

Going from `CCn1c(-c2nonc2N)nc2cncc(Br)c21` [SB-738004] to `CCn1c(-c2nonc2N)nc2cncc(CNC3CCNCC3)c21.Cl` [SB-747651], the “%Inh” value falls from 16% to 7%.

First: C[C@@H]1CCN(C(=O)N2CCCC2)C[C@@H]1N(C)c1ncnc2[nH]ccc12
Second: COc1cc2ncn(-c3cc(OCC4CCCCC4)c(C(N)=O)s3)c2cc1OC [GSK204559]
The “%Inh” value of the first is higher: 64% for the first, 26% for the second.

Compared with `CS(=O)c1ccc(-c2coc3ccc(-c4n[nH]c(=O)o4)cc23)cc1` (centres unmarked), `Cc1nnc(-c2ccc3occ(-c4ccc(S(C)=O)cc4)c3n2)o1` (centres unmarked) is higher in “%Inh” value: 20% for the first, 30% for the second.

Compared with `C[C@@H](Oc1cc(-n2cnc3cc(-c4cnn(C)c4)ccc32)sc1C(N)=O)c1ccccc1Cl` [GSK580432], `Cn1cc(-c2cccc3c(N)c(C(N)=O)nnc23)cn1` is higher in “%Inh” value: 0% for the first, 31% for the second.

Going from `CN1CCN(CCNc2nc3cc(Oc4ccc(NC(=O)Nc5cc(C(F)(F)F)ccc5F)cc4)ccc3[nH]2)CC1.Cl.Cl` [GW768504] to `COC(=O)Nc1nc2cc(Oc3ccc(NC(=O)Nc4cc(C(F)(F)F)ccc4Cl)cc3)ccc2[nH]1.Cl` [GW697465], the “%Inh” value falls from 28% to 0%.

Compared with `CCNCC(Cc1ccccc1)NC(=O)c1cc(Br)c(-c2ccnc3[nH]ccc23)s1.Cl.Cl` (centres unmarked) [GSK1383280], `CNC(=O)c1ccccc1Nc1nc(Nc2cccc(CS(C)(=O)=O)c2)ncc1C.O=CO` [GSK1520489] is higher in “%Inh” value: 26% for the first, 44% for the second.

`CCCC(=O)Nc1n[nH]c2ncccc12` [SB-601436] and `CCN1CCN(CCCC(=O)Nc2n[nH]c3nc(-c4ccc(O)cc4)c(Br)cc23)CC1` [SB-731579] are the same in “%Inh” value: 0% for the first, 0% for the second.

Going from `COc1cccc(C2=C(Nc3cccc(Cl)c3)C(=O)NC2=O)c1` [SB-341556] to `COc1cc2nccc(Nc3ccc(Oc4ccccc4)cc3)c2cc1OC.Cl` [GI261656], the “%Inh” value rises from 2% to 13%.

Going from `CC(=O)c1c(-c2ccncc2)[nH]c(-c2ccncc2)c1C` [GW493036] to `Cc1cccc2c(-c3ccncc3)c(-c3ccc(F)cc3)nn12.Cl` [GW461487], the “%Inh” value rises from 0% to 16%.

Going from `O=c1[nH]cc(-c2ccc(O)cc2)c2sc(-c3ccncc3)cc12` [GSK1033723] to `Cc1cccc(-c2nc(Nc3ccncc3)c3sccc3n2)n1` [GW869641], the “%Inh” value rises from 19% to 31%.

Going from `Nc1nccc(-c2ccc3c(N)n[nH]c3c2)n1` [GSK1034945] to `NC(=O)Nc1sc(-c2ccc(F)cc2)cc1C(N)=O` [GW789449], the “%Inh” value rises from 20% to 41%.

Compared with `COC(=O)c1cccc(NC(=O)NC2CCN(c3ccnc(NCc4ccc(F)cc4)n3)CC2)c1` [GSK1379860], `COC(=O)c1cccc(NC(=O)NC2CCN(c3ccnc(Nc4cc(OC)c(OC)c(OC)c4)n3)C2)c1` (centres unmarked) [GSK1379767] is higher in “%Inh” value: 0% for the first, 32% for the second.

Compared with `Cn1ccc2ncnc(Oc3ccc(NC(=O)Nc4cccc(C(F)(F)F)c4)c(Cl)c3)c21`, `Cn1ccc2ncnc(Oc3ccc(NC(=O)Nc4cnn(C(C)(C)C)c4)c(Cl)c3)c21` is lower in “%Inh” value: 15% for the first, 10% for the second.

Going from `OCCn1cc(-c2cnc3nnn(Cc4ccc5ncccc5c4)c3n2)cn1` to `c1ccc(Oc2ccc(Nc3ccnc4ccc(-c5ccccn5)cc34)cc2)cc1` [GW407034], the “%Inh” value rises from 0% to 18%.

First: O=C(Nc1cccc(C(F)(F)F)c1)c1cccc(Oc2ccc3nccn3n2)c1
Second: Cc1ccc(C(=O)Nc2ccc(Oc3ccc4nc(NC(=O)C5CC5)cn4c3)c(F)c2)c(=O)n1-c1ccccc1
The “%Inh” value of the first is lower: 12% for the first, 44% for the second.

First: Cc1ccc(Nc2ccnc(Nc3ccc4c(c3)CS(=O)(=O)C4)n2)cc1O.Cl [GW579362]
Second: CC(C(=O)NC1CCN(c2ccnc(Nc3ccc(F)cc3)n2)C1)c1ccc(Cl)cc1 (centres unmarked) [GSK1379713]
The “%Inh” value of the first is higher: 90% for the first, 0% for the second.

For `Cn1ccc2ncnc(Oc3ccc(NC(=O)Nc4cc(C(C)(C)C)on4)c(Cl)c3)c21`, the “%Inh” value was 28%.

— article PMC5540273 (PLoS ONE, 2017)
